This passage reports inhibition results from PubChem BioAssay AID588726 (The Scripps Research Institute Molecular Screening Center, 2011).

Out of some 360,000 compounds screened, about 8,200 (2.3%) were called active. The sample as a whole holds a higher share of actives than the screen did. Values without a mark were called inactive. No stated cut-off is given here; in the data, active means inhibition above about 27%; inactive means the rest.

For orientation: inhibition means the relative decrease from the control value, in per cent.

Fructose-bisphosphate aldolase (Mycobacterium tuberculosis (strain ATCC 25618 / H37Rv)), sequence (P9WQA3 whole entry, looked up): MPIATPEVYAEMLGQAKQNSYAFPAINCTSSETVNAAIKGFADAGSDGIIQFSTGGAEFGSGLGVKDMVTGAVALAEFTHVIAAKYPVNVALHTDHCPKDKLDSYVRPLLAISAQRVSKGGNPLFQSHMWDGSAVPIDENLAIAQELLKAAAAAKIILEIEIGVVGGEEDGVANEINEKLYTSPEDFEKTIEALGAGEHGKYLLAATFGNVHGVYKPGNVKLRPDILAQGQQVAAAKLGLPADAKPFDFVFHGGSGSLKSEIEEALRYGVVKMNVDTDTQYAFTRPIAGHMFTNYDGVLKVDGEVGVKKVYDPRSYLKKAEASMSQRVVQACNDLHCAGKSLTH

The assay has as its target Fructose-bisphosphate aldolase (Mycobacterium tuberculosis (strain ATCC 25618 / H37Rv)) (UniProt P9WQA3). Kind of assay: M. tuberculosis aldolase activity blockers – biochemical, fluorescence, strain H37Rv, primary screen (AID 588726).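 Further: 0% = vehicle and 100% = reference inhibitor.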 Particulars: purified M. tuberculosis FBA, fluorescence read-out, at 1 µM, active compounds read high.
Regarding `CO[C@H]1[C@@H]2C=CO[C@@H](O[C@H]3O[C@@H](CO)[C@H](O)[C@@H](O)[C@@H]3O)[C@@H]2[C@@]2(CO)O[C@@H]12`, the inhibition is 2.4%.
As for `CC1(C)CC(=O)C=C(c2ccc(COC(=O)c3cc(F)cc(F)c3)cc2)C1=O`, the figure is -0.96%.
As for `CCOc1ccc(C2=CC(c3ccccc3)n3ncnc3N2)cc1` (stereo not drawn), the inhibition was 48.9% (active).
As for `Clc1ccc(Cl)c(Oc2ccc(Oc3nc(Cl)ccc3Cl)cc2)n1`, the figure is 4.19%; as for `O=[N+]([O-])c1ncc(Br)cc1Nc1ccccc1`, -5.84%; as for `CC(=O)c1nn(-c2cccc(C(F)(F)F)c2)c(=O)[nH]c1=O`, 2.77%.
`C#CCNC(=O)C1=C[C@@H](c2ccccc2)[C@H](CCCO)[C@@H](OCC)O1`: the inhibition is 0.54%.
As for `COc1cc2c(-c3ccc4c(c3)OCO4)c(-c3ccsc3)oc(=O)c2cc1OC`, the figure is 2.51%; as for `CCOC(=O)c1cc(C(C)C)sc1NC(=O)COC(=O)c1nccnc1N`, 55.2% (active).
As for `CCOC(=O)N1CCC(NC(=O)Cn2cc3c(n2)CCCCC3)CC1`, the figure is 3.04%; as for `COc1ccc(NC(=O)c2cc3nc(-c4ccccc4)cc(C)n3n2)cc1OC`, 1.45%; as for `COc1cc(NC(=O)c2ccccc2NS(=O)(=O)c2ccc(Cl)s2)cc(OC)c1`, 2.51%.
As for `Cc1ccc(C2CC(c3cccc(Br)c3)n3nc(N)nc3N2)cc1` (stereo not drawn), the figure is 5.98%.
With `CNc1ccc(SC#N)cc1`, the inhibition is 2.17%.
As to `Cc1ccc(C(=O)NC2CCN(C(=O)Nc3ccccc3Cl)CC2)cc1`, the inhibition was -1.09%.
As for `C/C(O)=C\c1nc(=O)c2c(C)cc(C)nc2n1-c1ccccc1`, the figure is 4.59%; as for `c1ccc(CSc2ncnc3c2sc2nc(N4CCOCC4)c4c(c23)CCCC4)cc1`, 3.1%; as for `Cc1cc(NC(=O)C(C)SCC(=O)Nc2cccc(S(=O)(=O)N3CCCCCC3)c2)no1` (stereo not drawn), 2.17%.
`Cc1[nH]n(-c2ccccc2)c(=O)c1CCOC(=O)c1ccc(C(F)(F)F)cc1`: the inhibition is -0.48%.
Consider `C[C@]1(C(=O)NCCc2c[nH]c3ccccc23)C=C[C@@H](Cc2ccccc2)N1C(=O)c1ccccc1`, for which the inhibition is -0.23%.
Under `CCCn1c(=O)c(-c2ccccc2)c(O)c2ccccc21` stands 35.6% (active).
Under `Cc1cccc(NC(=O)c2ccc3c(=O)n(CC4CCCO4)c(=S)[nH]c3c2)c1` (stereo not drawn) stands -2.72%; under `COc1ccc2c(c1OC)C(=O)N(c1ncn[nH]1)C2`, 31.1% (active).
In the case of `CCCc1cc(=O)[nH]c(SCc2cc(=O)oc3c(C)c(C)ccc23)n1`, the inhibition is -1.06%.
Under `O=c1cc(C(F)(F)F)[nH]c(=O)n1C1CCCCC1` stands -0.44%.
As for `O=Cc1c(N2CCN(c3cccc(Cl)c3)CC2)nc2ccccn2c1=O`, the figure is 6.06%.
On to `CC1C2Cn3c(nc4ccccc43)C1N(C)O2` (stereo not drawn), for which the inhibition is -1.64%.
Under `COc1ccccc1N(CC(=O)N/N=C(\C)c1ccccc1O)S(=O)(=O)c1ccc(C)cc1` stands 2.36%.
In the case of `O=C(Nc1ccc(-c2nnc(-c3ccccc3)o2)cc1)C1CCCO1` (stereo not drawn), the inhibition was 61.2% (active).
Turning to `CSCCNC(=O)c1ccc2nc(Cc3ccccc3F)oc2c1`, the inhibition was 3.27%.
Under `Cc1ccc2[nH]c(=O)c(COC(=O)c3ccccn3)cc2c1` stands 1.82%; under `COCc1cc(=O)[nH]c(SC)n1`, 2.44%; under `Cc1cc(C)cc(OCC(=O)NNC(=O)c2cc3ccccc3oc2=O)c1`, 1.86%.
As for `O=C(COC(=O)CC1CC2CCC1C2)NC(=O)NC1CCCC1` (stereo not drawn), the figure is -0.01%; as for `CN1CCN(CCCNC(=O)c2ccc(/C=C3\Oc4ccccc4N(Cc4ccc(Cl)cc4)C3=O)cc2)CC1`, 80.8% (active).
Under `COc1ccc(-c2oc3ncn(Cc4ccco4)c(=N)c3c2-c2ccc(OC)cc2)cc1` stands 7.98%.
On to `CN(CCC#N)c1ncnc2scc(-c3ccccc3)c12`, for which the inhibition is 4.16%.
As for `CCCOc1ccc(-c2c(C(=O)N/N=C/c3ccco3)nnn2-c2nonc2N)cc1`, the figure is 4.8%; as for `COc1ccccc1NC(=O)N(O)C1(C#N)CCCCC1`, 1.6%.
Consider `Cc1ccc(C(=O)OCC(=O)NC(=O)Cc2ccccc2)c(O)c1`, for which the inhibition was -0.03%.
Under `O=C1OCCN1C(=O)[C@H]1[C@H](c2ccc(F)cc2)C(c2ccccc2)=NN1c1ccc(Br)cc1` stands 42.2% (active); under `O=S(=O)(/C=C/c1ccccc1)NCCc1ccccn1`, 1.96%.
On to `CC(=O)N1CCN(S(=O)(=O)c2ccc(C)c([N+](=O)[O-])c2)C1C(C)C` (stereo not drawn), for which the inhibition is -1.36%.
Under `O=C(O)C1CCCCC1C(=O)N1CCN(S(=O)(=O)c2ccc(F)cc2)CC1` (stereo not drawn) stands -1.39%.
As for `CCc1n[nH]c(=S)n1/N=C/c1c[nH]c2ccc(Br)cc12`, the figure is 4.89%.
Regarding `CC(=O)N1CCOc2ccc(S(=O)(=O)N3CCC(C(=O)Nc4ccccc4F)CC3)cc21`, the inhibition was 3.64%.
As for `CCN(CC)C(=O)Oc1ccc(NC(=O)N2CCOCC2)cc1`, the figure is -0.07%; as for `CC(C)=CCCC1(C)C=Cc2c(ccc3c2[nH]c2cc(O)c(C)cc23)O1` (stereo not drawn), -3.09%.
Under `Cc1nccn1-c1ccc(NC(=O)[C@H]2O[C@@H](n3cnc4c(N)ncnc43)[C@H](O)[C@@H]2O)cc1` stands 0.84%; under `CCN(CC)c1ccc(C(=O)c2cnc(/N=C/N(C)C)s2)cc1`, -0.9%.
As for `Cc1nc2ccccc2nc1CC(O)(c1ccccc1)c1ccccc1`, the figure is 0.56%; as for `COc1cccc2cc(C(=O)N(C)C)c(=O)oc12`, -1.37%.
As for `CN(C(=O)c1ccccn1)c1nnc(-c2ccccn2)s1`, the inhibition is 31.6% (active).
As for `COc1ccccc1-c1sc2ccccc2c1C#CC1(O)CCCCC1`, the figure is 6.51%.
Under `CCN(C(=O)COC(=O)c1ccc(COc2ccc3c(C)cc(=O)oc3c2)cc1)C1CCS(=O)(=O)C1` (stereo not drawn) stands 44.6% (active); under `Cc1nn(Cc2ccccc2)c(C)c1CNC(=O)c1ccc(F)c(S(=O)(=O)N2CCOCC2)c1`, 0.09%.
Regarding `O=C(NCCO)c1cccc(-c2cccc3nccn23)c1`, the inhibition is 10.8%.
As for `Cc1ccc2nc(-c3cccnc3)c(NC3CCCC3)n2c1`, the figure is 2.23%.
